In PubChem BioAssay AID2314 (National Center for Advancing Translational Sciences (NCATS), 2010):
Among all 300,000 compounds or so, about 37,000 (12%) were called active. Rule as the data show it: active = max response mostly above about 13% (no sharp cut-off); inactive = mostly below about 14%. The sample as a whole holds a higher share of actives than the screen did.

Experiment: Cycloheximide Counterscreen for Small Molecule Inhibitors of Shiga Toxin; also: read at 38.3 µM for the half of the compounds with a filed dose; 0% is about no effect
Details: cell reporter, cycloheximide protein synthesis inhibition counterscreen; active compounds read high
For O=C(CSc1cccc2cccnc12)N/N=C/c1cccnc1, the max response was 31.6% (inactive). In the case of CC(=O)c1cc(C#N)c(N2CC(C)OC(C)C2)nc1C (centres undefined), the max response is reported as -2.5% (inactive). For CCOC(=O)c1ccc(NC(=O)CSc2nnc(COc3ccccc3OC)n2C)cc1, the max response was 4.99% (inactive). With COc1ccccc1-n1c(=S)[nH]c2c(sc(=S)n2-c2ccc(C)cc2C)c1=O the max response was 5.32% (inactive). With O=C(NN=C1CCC(=NNC(=O)c2cccnc2)CC1)c1cccnc1 the max response was 22.4% (active). For Cc1ccccc1C(=O)NC(=S)NC1CC1, the max response was 19.1% (active). For CCc1nc(N2CCN(C(C)=O)CC2)c2c3c(sc2n1)CCCC3, the max response was 1.8% (inactive). With CCCCC1S/C(=N/N=C/c2cccs2)NC1=O (centres undefined) the max response was -2.78% (inactive). With CCn1cc(CN2CCC(C(=O)Nc3cccc(-c4cccc(Cl)c4)c3)CC2)c(C)n1 the max response was -9.71% (inactive). For COc1ccc(CCNc2cc(C)nc3c(-c4ccc(Cl)cc4)c(C)nn23)cc1OC, the max response was -1.95% (inactive). In the case of CCc1ccc(NC(=O)C(C)OC(=O)/C=C/c2cccc([N+](=O)[O-])c2)cc1 (centres undefined), the max response is reported as 59.2% (active). In the case of COc1ccccc1NC(=O)C1=C(C)NC(=O)NC1c1ccc(C)s1 (centres undefined), the max response is reported as -3.68% (inactive). For Cc1cccnc1CC(C)NC(=O)c1cc(COc2cncc(Cl)c2)on1 (centres undefined), the max response was 32.7% (active). With O=C(Oc1ccc([N+](=O)[O-])cc1)c1ccc(Cl)c(S(=O)(=O)N2CCCCC2)c1 the max response was 7.89% (inactive). For Cc1cnc(NC(=O)CSc2nnc(-c3ccc(Cl)cc3Cl)n2N)s1, the max response was 24.6% (active). In the case of CN1CCN(/N=C/c2c[nH]c3ccccc23)CC1, the max response is reported as 0.776% (inactive). For Cc1ccc(C)c(N2CCN(C(=O)CCCn3c(=O)c4cccn4c4cccnc43)CC2)c1, the max response was -1.51% (inactive). With O=S(=O)(Cc1noc(-c2ccc(OC(F)(F)F)cc2)n1)c1ccc(F)cc1 the max response was 22.3% (active). In the case of COc1cccc(CC2(CO)CCN(Cc3cnc(-c4cccc(C)c4)nc3)CC2)c1, the max response is reported as 10.3% (inactive). For CC1CCC(NC(=O)C2c3ccccc3C(=O)N2Cc2ccc3c(c2)OCO3)CC1 (centres undefined), the max response was -1.18% (inactive). In the case of Cc1ccc(C)c(-n2c(SCC(=O)O)nc3sc4c(c3c2=O)CCCC4)c1, the max response is reported as -4.29% (inactive). With C[C@@H](NC(=O)[C@@H]1Cc2ccccc2CN1)C(=O)NC1CCCC1 the max response was -1.91% (inactive). In the case of Cc1ccc(C(=O)N/C(=C/c2ccco2)C(=O)NCCc2c[nH]c3ccccc23)cc1C, the max response is reported as 15.8% (active). For S=c1[nH]nc(Nc2ccccc2)s1, the max response was 1.07% (inactive). For CCC(=O)Nc1ccc2nc(C)n(Cc3ccccc3Cl)c(=O)c2c1, the max response was -0.377% (inactive). With CCCNC(=O)Nc1ccccc1C(=O)Nc1ccc(OC)cc1 the max response was 2.17% (inactive). In the case of Cn1cccc1C(=O)N1CCc2ccccc2C1, the max response is reported as 15.5% (active). With O=C(COC(=O)c1ccc(F)cc1)Nc1nc2ccc([N+](=O)[O-])cc2s1 the max response was 0.781% (inactive). For Cn1cnnc1SCC(=O)NNC(=O)COc1ccc(Br)cc1, the max response was -2.49% (inactive). With O=S(=O)(/C=C/c1ccccc1)NCCc1ccccn1 the max response was 10.5% (inactive). In the case of Cc1cc(C(=O)N/N=C/c2ccc(O)c([N+](=O)[O-])c2)c(C)n1-c1ccc(F)cc1, the max response is reported as 24.9% (active). In the case of CCN(CC(=O)Nc1ccccc1OC)C(=O)Cn1cnc2ccccc2c1=O, the max response is reported as 1.69% (inactive). With CCCCCc1ccc(-c2ccc(C(=O)O)cc2)nc1 the max response was 79.8% (active). For CCC(CC)C(=O)N1CCN(c2cccc(C)c2C)CC1, the max response was 4.17% (inactive). For CCOc1ccccc1N1CCN(C(=O)COc2ccc3c(C)cc(=O)oc3c2)CC1, the max response was -3.54% (inactive). With O=C(CSc1nc2ncccc2[nH]1)Nc1ccc2c(c1)OCCO2 the max response was 25.8% (active). For Cc1ccc(S(=O)(=O)Nc2nc3ccccc3s2)cc1[N+](=O)[O-], the max response was -1.91% (inactive). With COc1ccc(Br)cc1C(=O)NC(=S)Nc1cc(-c2nc3ccccc3[nH]2)ccc1C the max response was 24.4% (inactive). With COc1cc(C(=O)NCc2ccc3c(c2)cc(C)n3C)cc(OC)c1OC the max response was -6.41% (inactive). With CN1CCN(c2ccc([N+](=O)[O-])c(Sc3nc4ccccc4[nH]3)c2)CC1 the max response was -2.61% (inactive). For Cc1ccc(NC(=O)C2CCN(S(=O)(=O)c3ccc4c(c3)NC(=O)CO4)CC2)cc1C, the max response was 1.16% (inactive). In the case of O=C(NCc1cccnc1)c1nc(-c2cccs2)no1, the max response is reported as 13.1% (inactive). For COc1cc(/C=N/Nc2nc3ccccc3s2)ccc1O, the max response was 72.3% (active). With COc1ccccc1N1CCN(C(=O)c2cc(=O)c3cc(C)cc(C)c3o2)CC1 the max response was -2.78% (inactive). In the case of O=C1CS(=O)CN1c1ccc(Oc2ccccc2)cc1 (centres undefined), the max response is reported as -1.61% (inactive). With CC1CCN(CCCn2c(SCC(=O)NC3CCCC3)nc3ccccc3c2=O)CC1 the max response was -1.13% (inactive). For O=C(CCc1nnc(CCCCc2ccccc2)o1)NC(c1cccnc1)C(F)(F)F (centres undefined), the max response was -3.39% (inactive). In the case of CN1CCN(c2ccc(NC(=O)c3ccc4c(c3)OCCO4)cc2Cl)CC1, the max response is reported as 39.3% (active). In the case of COc1ccc(C(=O)NC2CC2)cc1OC1CCN(Cc2ccc(SC)cc2)CC1, the max response is reported as 10.6% (inactive). In the case of Cc1ccccc1N1CCN(C2CCCN(C(=O)c3ocnc3C)C2)CC1 (centres undefined), the max response is reported as 1.48% (inactive). For CCNC(=O)COC(=O)CCNC(=O)c1cccc(C)c1, the max response was 10.1% (inactive). In the case of O=C(NCCN1CCN(C(=O)c2cccc([N+](=O)[O-])c2)CC1)C(=O)NCc1ccc(Cl)cc1, the max response is reported as 1.34% (inactive). With CCCC1CCC(=NNC(=S)NCCc2ccccc2)CC1 (centres undefined) the max response was 13.6% (inactive). With Cc1ccc(NC(=O)CN(C)C(=O)c2ccc(Br)o2)cc1 the max response was -4.89% (inactive). In the case of Cc1nc(N2CCC(C)CC2)c2c(C)c(C(=O)Nc3cc(F)ccc3C)sc2n1, the max response is reported as 4.36% (inactive). For CCOc1ccc(S(=O)(=O)NCCCn2ccnc2)cc1NC(C)=O, the max response was -3.29% (inactive). For CCCCCCn1cc(C(=O)O)c(=O)c2cc(F)c(N3CCCCC3)cc21, the max response was -0.584% (inactive). In the case of COC(=O)c1sccc1NC(=O)COc1ccc(Cl)cc1, the max response is reported as 18% (active). In the case of COc1ccccc1C(=O)N(Cc1ccc(C)o1)C1CCS(=O)(=O)C1 (centres undefined), the max response is reported as 1.49% (inactive). With Cc1ccc(-c2ccnc3[nH]n(-c4ccccc4)c(=O)c23)cc1 the max response was 4.53% (inactive). In the case of Cc1cccc(NC(=O)NC(=S)NC(=O)c2ccccc2)c1, the max response is reported as 42.2% (active). With Cc1ccc(-c2cc(C(=O)N/N=C/C=C/c3ccco3)c3ccccc3n2)cc1C the max response was 26.2% (inactive). For Cc1ccc(S(=O)(=O)/N=C(\CN2CCOCC2)N2CCOCC2)cc1, the max response was -4.56% (inactive). With COc1ccc(CCNC(=O)CSCc2ccc(Br)cc2)cc1OC the max response was 1.16% (inactive). In the case of Brc1ccccc1CN1CCC(Cc2ccccc2)CC1, the max response is reported as -0.443% (inactive). In the case of O=C(Nc1cccc(Cl)c1N1CCOCC1)c1cccnc1, the max response is reported as 6.59% (inactive). For COc1ccc(NC(=O)Cn2c(-c3ccc(OC)cc3)cn(-c3ccc(C)cc3)c2=O)cc1, the max response was 27.2% (active). In the case of Cc1c(C(C)(C)O)[nH]c2ccc(C#N)cc12, the max response is reported as 6.81% (inactive). For CCCCNC(=O)CSc1nc2ccc(NC(=O)CSc3nnc(N)s3)cc2s1, the max response was 2.41% (inactive). With COc1ccc(N(C(=O)c2snc(C(N)=O)c2N)C(C(=O)NC2CCCC2)c2ccco2)cc1OC (centres undefined) the max response was -2.38% (inactive). For CCc1ccc2ncc(C(=O)c3ccccc3)c(N3CCOCC3)c2c1, the max response was 2.65% (inactive). With Nc1nnnn1/N=C/c1cccs1 the max response was -4.55% (inactive). In the case of CCOC(=O)c1csc(CCNC(=O)c2oc3c(Cl)cc(C)cc3c2C)n1, the max response is reported as 29.8% (active). With COc1ccc(OC)c(S(=O)(=O)N(C)CC(=O)N2CCN(c3ccccc3)CC2)c1 the max response was 6.23% (inactive). For CCOC(=O)c1c(S(=O)(=O)Nc2ccc(CN3CCC(C)CC3)cc2)c(C)n(C)c1C, the max response was -1.22% (inactive). In the case of CC1COc2ccccc2N1C(=O)c1ccc(F)cc1 (centres undefined), the max response is reported as -4.53% (inactive). For C[C@H](NC(=O)C1CC(=O)N(c2ccc3c(c2)OCO3)C1)C(=O)NCc1ccco1 (some centres undefined), the max response was 1.48% (inactive). In the case of Cc1ccc(CC(=O)Nc2ccc(OC(F)F)c(Cl)c2)cc1C, the max response is reported as -1.56% (inactive). With CCc1nnc(NC(=O)CSc2nnnn2-c2cccc(C(C)=O)c2)s1 the max response was -0.713% (inactive). In the case of O=C(CCc1nnc2ccc(NCc3ccccc3Cl)nn12)NCC1CCN(C2CCCC2)C1 (centres undefined), the max response is reported as -4.64% (inactive). With CCOc1ccccc1Nc1nnc(SCc2ccc(C(=O)OC)o2)s1 the max response was -4.31% (inactive). For CN(C)c1ccc(-n2cccc2/C=C2/SC(=Nc3ccc(F)cc3)NC2=O)cc1, the max response was 1.13% (inactive). In the case of Cc1ccc(OCCCCc2c(C)n[nH]c2C)cc1, the max response is reported as 7.68% (inactive). In the case of Cn1c(=O)c2c(SCC(=O)NCC3CCCO3)nc(CC(C)(C)C)nc2n(C)c1=O (centres undefined), the max response is reported as 0.724% (inactive). In the case of Cc1ccc(NC(=O)N2CCSc3ccccc32)cc1, the max response is reported as 21.8% (active). In the case of CCN(C(=O)c1cc([N+](=O)[O-])ccc1NCc1cccnc1)c1ccccc1, the max response is reported as -3.46% (inactive). In the case of CC(C)c1ccc(N(C(=O)c2ccco2)C(C(=O)NC2CCCC2)c2cccnc2)cc1 (centres undefined), the max response is reported as -5.72% (inactive). With CCN(CC)c1ccc(/C=N/Nc2nc(C)cc(=O)[nH]2)cc1 the max response was 1.51% (inactive). For CC(C)(C)c1csc(NC2=NS(=O)(=O)c3ccccc32)n1, the max response was 26.2% (active). With Cc1ccc2occ(/C=N/NC(=O)c3ccccc3C)c(=O)c2c1 the max response was 9.31% (inactive). With COc1cc(S(=O)(=O)Nc2ncn[nH]2)ccc1Cl the max response was -1.79% (inactive). In the case of O=C(C1=C[C@H](c2coc3ccccc3c2=O)C[C@H](OCc2ccc(CO)cc2)O1)N1CCN(Cc2ccccc2)CC1, the max response is reported as 1.24% (inactive). For CCc1ccc2c(c1)C1(NN=C(c3ccccc3)S1)C(=O)N2 (centres undefined), the max response was 69.8% (active). With CCC(C(=O)NC1CCCC1)N(C(=O)Cn1nnc(-c2ccc(C)o2)n1)c1ccc(OC)c(OC)c1 (centres undefined) the max response was -5.67% (inactive).
